Test results reported in PubChem BioAssay AID1008 (NMMLSC, 2008).
Hit rate of the full screen: of about 190,000 compounds, about 240 (0.13%) were called active. No stated cut-off is given here; in the data, active means inhibition above about 40%. What follows is part of a selection rich in actives, with near analogues and random picks from the rest.

Target: Bcl-2-related protein A1 (Homo sapiens) (UniProt Q16548)
Experiment: Bfl-1/Bim complex disruptors – biochemical, multiplexed, bead-based flow cytometry, primary screen (AID 1008);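 further: 0% = wells without compound plus tracer and 100% = blocker peptide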
Settings: Bim-Bfl-1 binding inhibition, at 10 µM, stronger effect = higher value

Bcl-2-related protein A1 (Homo sapiens), sequence (Q16548 whole entry, looked up): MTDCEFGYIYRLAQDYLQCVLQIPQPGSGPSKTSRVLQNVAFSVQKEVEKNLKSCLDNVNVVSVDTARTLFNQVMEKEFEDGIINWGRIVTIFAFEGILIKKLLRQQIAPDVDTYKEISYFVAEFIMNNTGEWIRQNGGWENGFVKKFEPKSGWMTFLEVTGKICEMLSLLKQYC

SMILES	inhibition
C=CCn1c(O)c(/C=N/N2CCOCC2)c(=O)[nH]c1=S	3% (inactive)
CCOC(=O)C1(Cc2ccc(Cl)cc2)CCN(C(C)CCn2cccn2)CC1 (stereo not given)	0% (inactive)
O=c1[nH]c(=S)n(C2CC2)c(O)c1/C=N/N1CCOCC1	-14% (inactive)
Cc1cccc(-n2c(O)c(/C=N/N3CCOCC3)c(=O)[nH]c2=S)c1	41% (active)
N#Cc1ccc(Cn2cc(C(=O)c3ccco3)c3ccccc32)cc1	-4% (inactive)
